Bioassay records: PubChem BioAssay, National Center for Advancing Translational Sciences (NCATS)
pS6 MEF inh = mTORC1 pathway inhibition measured by phospho-rpS6. Tsc2-/- p53-/- MEF, phospho-rpS6 immunofluorescence/PI, 24 h. Potency, µM (doses to about 38.3 µM), inactives show top-dose activity change, negative = inhibition, actives largely listed as inhibitors. 0.78% of 44,000 active. AID 493208;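 further: potency means the concentration at half of the fitted maximal effect; plate controls were DMSO for no effect and rapamycin for full effect; nearly all actives have a fitted effect of over 50% in size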
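Compounds act on Tsc2-/-, p53-/- fibroblasts carrying an empty vector for 24 h before fixation and dual staining for phospho-S6 and DNA (propidium iodide). Values are percentages of cells above a rapamycin-defined pS6/PI threshold.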
GALC G270D up = galactocerebrosidase G270D activity enhancement, cell-based. P54803. 145M-Twi-hGALC-G270D cells, HMU-beta-Gal fluorescence, 48 h. Potency, µM (series often up to 57.5 µM), actives largely listed as activators. 0.1% of 45,000 active. AID 1159614; further: potency means the concentration at half of the fitted maximal effect; 0% is about no effect; nearly all actives have a fitted effect of over 65% in size
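qHTS, 1536-well; 145M-Twi-hGALC-G270D cells (WT line also made) in DMEM/F12 + 10% FBS; compound incubation on live cells; HMU-β-gal 0.1 mM final, pH 5.2, NaTC; carbonate stop; fluorescence increase = enhanced residual activity.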
S16 F2sN tox = S16 Schwann cell cytotoxicity. Potency, µM (titrated, usually from 57.5 µM), for inactives: at the highest dose activity change, negative = cytotoxicity, usual class: cytotoxic. AID 1508642. S16 Pmp22-F2sN Schwann cells viability, CellTiter-Glo, 24 h. 0.48% of 43,000 active; further: potency means the concentration at half of the fitted maximal effect; on the % scale 0 is the no-effect control and ±100 the full control effect; nearly all actives have a fitted effect of over 65% in size
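CellTiter-Glo counter-screen, qHTS, 1536-well. Cells: S16(c9) Pmp22-F2sN, 500-1,000/well in DMEM + 10% FBS. Cpd 23 nL pin transfer, 24 h, 37C/5% CO2. Read: luminescence, CCD imager.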
OvCa metastasis = inhibitors of ovarian cancer cell adhesion and invasion in omental model; AID 1963576; SKOV3ip1-GFP adhesion/invasion on 3D omental model, fluorescence; Potency, µM (doses to about 45.8 µM), without a hit: top-dose activity change, negative = inhibition, usual class: inhibitors; 0.1% of 46,000 active;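 further: potency means the concentration at half of the fitted maximal effect; plate controls were DMSO wells for no effect and tomatine positive control wells for full effect; nearly all actives have a fitted effect of over 65% in size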
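Primary human omental fibroblast/mesothelial 3D culture pre-formed 48 h. SKOV3ip1-GFP cells added with compounds (0.36-46 umol/L), incubated 2 h RT/16 h 37 C, fixed; GFP cells quantified at 488/509 nm.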
NTMT1 inhibitor = NTMT1 methyltransferase inhibition; NTMT1 MTase-Glo SAH luminescence, purified enzyme; Potency, µM (titrated, usually from 114 µM), for the others: top-dose activity change, negative = inhibition, usual class: inhibitors; 2.5% of 59,000 active; AID 1645870;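 further: potency means the concentration at half of the fitted maximal effect; plate controls were DMSO vehicle for no effect and no enzyme for full effect; nearly all actives have a fitted effect of over 65% in size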
Target sequence (Q9BV86 whole entry, looked up): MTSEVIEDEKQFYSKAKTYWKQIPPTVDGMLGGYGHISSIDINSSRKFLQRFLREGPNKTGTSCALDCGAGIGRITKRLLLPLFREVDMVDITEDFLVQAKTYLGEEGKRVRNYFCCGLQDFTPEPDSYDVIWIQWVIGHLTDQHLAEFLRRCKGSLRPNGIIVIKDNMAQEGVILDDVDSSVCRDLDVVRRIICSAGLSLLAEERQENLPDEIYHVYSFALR
PMP22 txn = PMP22 gene transcription modulation; S16 Pmp22-F2sN Schwann cells, FLuc/NLuc coincidence luminescence, 24 h; Potency, µM (doses to about 57.5 µM), inactives show at the highest dose activity change, negative = inhibition, actives largely listed as inhibitors; 2% of 43,000 active; AID 1508649; active means clear falling dose curves in both reporters; inconclusive means both reporters move, but less clearly or upward; inactive means either reporter flat; the % is the NLuc reporter signal; further: potency means the concentration at half of the fitted maximal effect; on the % scale 0 is the no-effect control and ±100 the full control effect
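S16 Schwann cells carrying FLuc/NLuc coincidence reporter in the Pmp22 3' UTR treated with compound 24 h at 37C; FLuc then NLuc luminescence read sequentially by dual-luciferase reagents.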
NLuc saturating = NanoLuc enzyme inhibition artifact for PMP22 screen. Secreted NLuc enzyme (filtered S16 cell medium), Nano-Glo luminescence. shares compounds with PMP22 txn. AID 1508638. 4% of 690 active. Potency, µM (doses to about 57.5 µM), inactives show at the top dose activity change, negative = inhibition, usual class: inhibitors; further: potency means the concentration at half of the fitted maximal effect; on the % scale 0 is the no-effect control and ±100 the full control effect
NLuc Km counter = counter-screen for PMP22 expression modulators: NanoLuc inhibition at Km | shares compounds with PMP22 txn | secreted NLuc enzyme, coelenterazine luminescence, Km conditions | Potency, µM (top dose mostly 57.5 µM), without a hit: at the top dose activity change, negative = inhibition, actives largely listed as inhibitors | 5% of 690 active | AID 1508639; further: potency means the concentration at half of the fitted maximal effect; on the % scale 0 is the no-effect control and ±100 the full control effect
FLuc counter = counter-screen for PMP22 expression modulators: firefly luciferase inhibition. shares compounds with PMP22 txn. purified P. pyralis FLuc, luminescence, 10 min. Potency, µM (highest dose often 57.5 µM), for inactives: at the top dose activity, negative = inhibition, most hits filed as inhibitors. 690 tested, under 10 active; further: % of control where 0% means no effect
S16 F2sN tox cnf = confirmation of cytotoxicity in S16 Pmp22-F2sN Schwann cells (luciferase reporters placed in the Pmp22 gene); 7% of 690 active; Potency, µM (highest dose often 57.5 µM), without a hit: at the top dose activity change, negative = viability loss, hits mostly cytotoxic; S16 Schwann cells viability, CellTiter-Glo ATP luminescence, 24 h; shares compounds with PMP22 txn; further: potency means the concentration at half of the fitted maximal effect; on the % scale 0 is the no-effect control and ±100 the full control effect
PMP22 txn cnf = confirmation of modulators of PMP22 gene transcription in S16 cells; 22% of 690 active; Potency, µM (doses to about 57.5 µM), inactives show top-dose activity change, negative = inhibition, actives largely listed as inhibitors; shares compounds with PMP22 txn; S16 Schwann cells Pmp22-F2sN, dual luciferase, 24 h; active means clear falling dose curves in both reporters; inconclusive means both reporters move, but less clearly or upward; inactive means either reporter flat; the % is the FLuc reporter signal; further: potency means the concentration at half of the fitted maximal effect
PMP22 prot conf = confirmation of modulators of rat PMP22 protein expression. shares compounds with PMP22 txn. S16 Schwann cells Pmp22-HiBiT, luminescence, 48 h. Potency, µM (top dose mostly 27.9 µM), for the others: at the highest dose activity change, negative = inhibition, hits mostly inhibitors. 95 tested, under 10 active. AID 1508647
Target sequence (P25094 whole entry, looked up): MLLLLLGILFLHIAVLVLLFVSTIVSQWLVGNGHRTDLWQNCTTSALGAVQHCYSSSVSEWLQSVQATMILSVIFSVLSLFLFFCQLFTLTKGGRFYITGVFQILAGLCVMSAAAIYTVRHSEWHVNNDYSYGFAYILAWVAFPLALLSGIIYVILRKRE
An asterisk follows results filed as active; i = inactive; u = inconclusive; x = not tested or not shown; [ ] = another dose, or the depositor's remark. This is a sample that favours compounds with a hit; in the whole collection about 3.6% have one here. Unless noted, the call rests on the fitted dose curve; in most records, active means well fitted curve in the direction sought with a large enough effect; inconclusive means small, poorly fitted or top-dose-only effect, or another doubt; inactive means no such curve, though single readings can be large; an effect the other way counts as inactive or inconclusive.

SMILES	pS6 MEF inh	GALC G270D up	S16 F2sN tox	OvCa metastasis	NTMT1 inhibitor	PMP22 txn	NLuc saturating	NLuc Km counter	FLuc counter	S16 F2sN tox cnf	PMP22 txn cnf	others
COC(=O)c1ccccc1NC(=O)CCS(=O)(=O)c1nc(-c2ccc3c(c2)OCO3)cc(C(F)(F)F)n1	-15%	i	-6%	-12%	-5%	14µM*	-19%	-2%	6%	-24%	19µM*
O=C(Nc1ccc(F)cc1Cl)C1CCN(c2ncnc3c2nc2n3CCCCC2)CC1	-3%	i	-25%	2%	15%	17µM*	-19%	8%	-14%	-3%	u
CCc1ccc(-n2c(SCc3cccc(F)c3)nc3[nH]ncc3c2=O)cc1	-6%	i	u	7%	-1%	16µM*	-18%	u	-3%	u	u
COc1ccccc1-c1cc(C(F)(F)F)nc(S(=O)(=O)CCCC(=O)Nc2ccccc2F)n1	16µM*	i	u	u	-2%	8.9µM*	u	u	-1%	u	6.9µM*	PMP22 prot conf=36%
CCCC1=Nc2cc(C(=O)NCCOC)ccc2Sc2ccccc21	u	i	-7%	i	-9%	u	x	x	x	x	x
O=C(NCc1ccccc1)[C@H](Cc1ccccc1)NC(=O)[C@@H]1O[C@@H]1C(=O)NCCc1ccc(O)cc1	x	x	x	-5%	u	x	x	x	x	x	x
Cc1ccc(NS(=O)(=O)c2ccc3[nH]c4c(c3c2)CCCC4)cc1N(C)C	-17%	i	u	-20%	1%	17µM*	2%	-20%	1%	7%	u
CCOc1ccc(CN2C(=O)C(=O)c3cccc(C)c32)cc1OC	-22%	i	14%	-5%	-7%	11µM*	u	u	-13%	-11%	u
CCOC(=O)N1CCN(Cc2nc3cc(NC(=O)c4ccccc4[N+](=O)[O-])ccc3n2C(C)C)CC1	1%	i	u	u	-1%	11µM*	u	-4%	-5%	7%	-22%
CN[C@@H]1[C@@H](O)[C@@H](O[C@@H]2[C@@H](O)[C@H](O[C@H]3O[C@H](CN)[C@@H](O)[C@H](O)[C@H]3O)[C@@H](N)C[C@H]2NC(=O)C(O)CN)OC[C@]1(C)O (stereo not given in full)	x	x	x	x	5%	x	x	x	x	x	x
COc1c(O)cc2c(c1O)C(=O)O[C@H](C)[C@H]2O	x	x	x	x	3%[57.5 µM]	x	x	x	x	x	x
COc1cc(N2CCN(C)CC2)ccc1Nc1nc(N)c(C(=O)c2c(Cl)cccc2Cl)s1	x	x	x	8%	4%[57.5 µM]	x	x	x	x	x	x
CCN1C(=O)c2ccccc2S(=O)c2ccc(C(=O)N3CCN(c4cccc(Cl)c4)CC3)cc21 (stereo not given)	-5%	i	-4%	i	0%	18µM*	3.9µM*	3.4µM*	-1%	-5%	u
CC(C)n1c(/C=C/[C@H](O)C[C@H](O)CC(=O)O)c(-c2ccc(F)cc2)c2ccccc21	x	x	x	x	-3%	x	x	x	x	x	x
COc1ccc(OC)c(CNS(=O)(=O)c2ccc3[nH]c4c(c3c2)CCCCC4)c1	-8%	i	-18%	14%	u	15µM*	-11%	u	2%	1%	-16%
CCOCCc1nn2c(=O)cc(COC(=O)c3ccccc3NC(=O)c3ccccc3F)nc2s1	0%	i	5%	2%	1%	u	-5%	-1%	1%	-2%	-21%
Cc1ccc(CNC(=O)c2ccc(Cn3c(=O)c4ccccc4n(CC(=O)Nc4ccc(C)cc4C)c3=O)cc2)cc1	-3%	i	-24%	i	u	14µM*	-1%	4%	0%	u	u
CCc1ccc(NC(=O)c2cnn(-c3ccccc3)c2-n2cccc2)cc1	-4%	i	-31%	7%	5%	-111%	x	x	x	x	x
COc1ccc(N2CCN(C(=O)c3c4c(nc5ccccc35)C(=O)N(C3CCCCC3)C4)CC2)cc1	-9%	i	-1%	3%	-18%	-10%	x	x	x	x	x
CCC(=O)N1CCc2cc(S(=O)(=O)CCC(=O)N3CCN(c4ccc(Cl)cc4)CC3)ccc21	-2%	i	-1%	2%	3%	17µM*	u	-4%	-3%	12%	u
COc1ccccc1Nc1c2c(nc3ccc(NC(=O)c4cccc(F)c4)cc13)CCCC2	u	i	u	u	14%	10µM*	-27%	-11%	-2%	14µM*	12µM*
COc1ccc(Nc2nc3c(S(=O)(=O)c4ccccc4)nnn3c3ccc(Cl)cc23)cc1	-9%	i	u	1%	u	8.9µM*	0%	5%	1%	u	14µM*	PMP22 prot conf=u
Cc1ccc(CNC(=O)c2c(C)oc3ncnc(N4CCOCC4)c23)cc1	3%	i	2%	i	-29%	-12%	x	x	x	x	x
CC(C)c1ccccc1-c1nc(NCc2ccc(-c3cccnc3)cc2)c2cccn2n1	x	x	x	x	9%	x	x	x	x	x	x
O=C(Cn1c(-c2cccs2)cc2cc(F)ccc21)NCCCN1CCN(c2ccccc2F)CC1	u	i	u	-19%	12%	u	x	x	x	x	x	PMP22 prot conf=u
N#Cc1c(-c2cccs2)no[n+]1[O-]	x	x	x	x	8%	x	x	x	x	x	x
